The panel holds about 83,000 compounds, 20% with a hit somewhere; the sample as a whole holds those more often.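 Negative percent growth values reflect cell death: -40 means 40% of the cells present at the start died, and -100 means all died.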 Calls of active or inactive are those of the source. How the source made its calls: active means growth percent below 10; inactive means the rest.

The results in this text go back to PubChem BioAssay (NCI).

One assay deals with SK-OV-3 ovarian. Briefly: NCI-60 one-dose screen, 48 h (100 = growth as untreated, 0 = no growth, -100 = all killed). The settings on record: 10 µM.
As to `C/C(=C\c1cc(Cl)ccc1OCC(=O)O)[N+](=O)[O-]`, the growth was 97.7% (inactive).
Same read-out and setting: then `Cc1cc(Cc2cc(C)c(N)cc2N)c(N)cc1N`, with 82.2% (inactive).
On the same count and under the same terms, then `CC1Cc2ccccc2O1` (configuration not stated), with 112% (inactive); and `Cc1cc(C)cc(NCCC#N)c1`, with 106% (inactive); and `OCC(O)C(O)C(O)C(O)/C=N/O` (configuration not stated), with 87.2% (inactive).
On the same count and under the same terms, then `O=c1cc(-c2ccccc2)[nH]c(=S)[nH]1`, with 113% (inactive); and `Nc1nc(N)c(N=Nc2ccc(C(=O)O)cc2)c(N)n1`, with 111% (inactive); and `c1ccc(CN2COc3c(ccc4c3OCN(Cc3ccccc3)C4)C2)cc1`, with 10.1% (inactive).
Take `CCOC(=O)C1=C(Nc2ccc(Br)cc2)C(=O)N(CC)C1`: the growth was 102% (inactive).
Regarding `CC(C)=CC(=O)OC(=O)C=C(C)C`, the growth was 96.8% (inactive).
Regarding `O=C(O)C(c1ccccc1)C(O)c1ccccc1` (configuration not stated), the growth is 99.9% (inactive).
With `O=C(CN1CCNCC1)N1CCOCC1`, the growth was 110% (inactive).
On the same count and under the same terms, then `Nc1ccc(N)c([N+](=O)[O-])c1`, with 113% (inactive); and `CCOC(=O)c1coc(C(=O)OCC)c1C(=O)OCC`, with 120% (inactive).
On the same count and under the same terms, next, `COC(=O)/C=C/C(=O)NC(N)=O`: 96.2% (inactive).
Still for that read-out and setting: then `O=[N+]([O-])c1ccc(N=Nc2ccccc2)cc1`, with 113% (inactive).

The next assay deals with IGROV1 ovarian. The description is as above. The following applies: 10 µM.
In the case of `COc1ccc(-c2cc3c(nn2)-c2ccccc2C3=O)cc1`, the growth was 61.6% (inactive).
Take `CCCCC(=O)c1ccc(OC)cc1`: the growth is 101% (inactive).
Still for that read-out and setting: next, `N=c1c(C(=O)OCc2ccccc2)ncc(CCl)n1O`: 95% (inactive); `CCOC(=O)c1ccc(Nc2sc(C(=O)c3cccc([N+](=O)[O-])c3)c(N)c2C#N)cc1`: -6.69% (active); `COC(=O)c1ccccc1N(C)C`: 106% (inactive).
On the same count and under the same terms, then `CC1(C(=O)O)NC(C(=O)O)Cc2c1[nH]c1ccccc21` (configuration not stated), with 107% (inactive).
As to `NCCC(=O)c1ccc(Cl)cc1`, the growth was 117% (inactive).
The same measure, in the same setting: next, `CC(=O)/C(Cc1ccccc1)=N/O`: 112% (inactive); `Cc1cccc(CO)c1`: 115% (inactive); `CC1(C)/C(=C\CO)C2CCC1C2` (configuration not stated): 112% (inactive).
Same read-out and setting: then `CC1C(=O)c2ccccc2CC1C(=O)O` (configuration not stated), with 100% (inactive).
The same measure, in the same setting: next, `CC12CC3CC1C(C(=O)O2)C3C(=O)O` (configuration not stated): 114% (inactive); `CC(C)CCOC(=O)c1ccccc1`: 102% (inactive).
Regarding `O=C1C[C@H](c2ccccc2)[C@H](c2ccccc2)C1`, the growth is 112% (inactive).
Still for that read-out and setting: then `O=c1cc(-c2ccccc2)oc2c1ccc1ccccc12`, with 94.1% (inactive); and `O=C(CCl)N1CCN(C/C=C/c2ccccc2)CC1`, with 40.8% (inactive); and `COC(=O)c1cccnc1`, with 91.9% (inactive).
As for `CC(=O)NCc1cc(C)c(C)cc1C`, the growth is 104% (inactive).
On the same count and under the same terms, then `C#CCSc1nnnn1-c1ccc(Br)c(C)c1`, with -28.7% (active); and `C=CCNC(=O)c1ccc(OC)cc1`, with 96.2% (inactive).
For the compound `O=C1Cc2ccccc2C(=O)O1`, the growth is 114% (inactive).
With `Cc1ccccc1C1N=C2Oc3ccccc3C=C2C(=O)N1` (configuration not stated), the growth is 43.3% (inactive).
Consider `C/C(=C\c1cc(Cl)ccc1OCC(=O)O)[N+](=O)[O-]`, for which the growth was 112% (inactive).
Consider `Cc1cc(Cc2cc(C)c(N)cc2N)c(N)cc1N`, for which the growth is 87.5% (inactive).
Same read-out and setting: then `CC1Cc2ccccc2O1` (configuration not stated), with 111% (inactive); and `Cc1cc(C)cc(NCCC#N)c1`, with 110% (inactive).
Still for that read-out and setting: then `OCC(O)C(O)C(O)C(O)/C=N/O` (configuration not stated), with 107% (inactive); and `O=c1cc(-c2ccccc2)[nH]c(=S)[nH]1`, with 104% (inactive).
The same measure, in the same setting: next, `Nc1nc(N)c(N=Nc2ccc(C(=O)O)cc2)c(N)n1`: 100% (inactive); `c1ccc(CN2COc3c(ccc4c3OCN(Cc3ccccc3)C4)C2)cc1`: 32.1% (inactive).
On to `CCOC(=O)C1=C(Nc2ccc(Br)cc2)C(=O)N(CC)C1`, for which the growth is 93.1% (inactive).
As for `CC(C)=CC(=O)OC(=O)C=C(C)C`, the growth is 106% (inactive).
Regarding `O=C(O)C(c1ccccc1)C(O)c1ccccc1` (configuration not stated), the growth was 101% (inactive).
On the same count and under the same terms, then `O=C(CN1CCNCC1)N1CCOCC1`, with 115% (inactive).
The same measure, in the same setting: then `Nc1ccc(N)c([N+](=O)[O-])c1`, with 113% (inactive); and `CCOC(=O)c1coc(C(=O)OCC)c1C(=O)OCC`, with 112% (inactive).
On the same count and under the same terms, then `COC(=O)/C=C/C(=O)NC(N)=O`, with 116% (inactive); and `O=[N+]([O-])c1ccc(N=Nc2ccccc2)cc1`, with 89.8% (inactive).

The subject of another assay is OVCAR-3 ovarian. The assay is described as above. The following applies: 10 µM.
On to `COc1ccc(-c2cc3c(nn2)-c2ccccc2C3=O)cc1`, for which the growth is -49.3% (active).
For `CCCCC(=O)c1ccc(OC)cc1`, the growth is 114% (inactive).
Same read-out and setting: then `N=c1c(C(=O)OCc2ccccc2)ncc(CCl)n1O`, with 99.1% (inactive).
The same measure, in the same setting: next, `CCOC(=O)c1ccc(Nc2sc(C(=O)c3cccc([N+](=O)[O-])c3)c(N)c2C#N)cc1`: -44.8% (active); `COC(=O)c1ccccc1N(C)C`: 106% (inactive); `CC1(C(=O)O)NC(C(=O)O)Cc2c1[nH]c1ccccc21` (configuration not stated): 112% (inactive).
In the case of `NCCC(=O)c1ccc(Cl)cc1`, the growth is 105% (inactive).
Same read-out and setting: next, `CC(=O)/C(Cc1ccccc1)=N/O`: 106% (inactive).
For `Cc1cccc(CO)c1`, the growth is 98.9% (inactive).
`CC1(C)/C(=C\CO)C2CCC1C2` (configuration not stated): the growth is 119% (inactive).
Regarding `CC1C(=O)c2ccccc2CC1C(=O)O` (configuration not stated), the growth was 129% (inactive).
Still for that read-out and setting: then `CC12CC3CC1C(C(=O)O2)C3C(=O)O` (configuration not stated), with 101% (inactive).
As to `CC(C)CCOC(=O)c1ccccc1`, the growth is 107% (inactive).
Same read-out and setting: then `O=C1C[C@H](c2ccccc2)[C@H](c2ccccc2)C1`, with 118% (inactive).
As for `O=c1cc(-c2ccccc2)oc2c1ccc1ccccc12`, the growth was 107% (inactive).
The same measure, in the same setting: then `O=C(CCl)N1CCN(C/C=C/c2ccccc2)CC1`, with 116% (inactive); and `COC(=O)c1cccnc1`, with 106% (inactive); and `CC(=O)NCc1cc(C)c(C)cc1C`, with 101% (inactive).
The same measure, in the same setting: then `C#CCSc1nnnn1-c1ccc(Br)c(C)c1`, with 106% (inactive); and `C=CCNC(=O)c1ccc(OC)cc1`, with 121% (inactive); and `O=C1Cc2ccccc2C(=O)O1`, with 127% (inactive).
The same measure, in the same setting: then `Cc1ccccc1C1N=C2Oc3ccccc3C=C2C(=O)N1` (configuration not stated), with -27.1% (active); and `C/C(=C\c1cc(Cl)ccc1OCC(=O)O)[N+](=O)[O-]`, with 109% (inactive).
As to `Cc1cc(Cc2cc(C)c(N)cc2N)c(N)cc1N`, the growth was 94.9% (inactive).
Still for that read-out and setting: next, `CC1Cc2ccccc2O1` (configuration not stated): 118% (inactive); `Cc1cc(C)cc(NCCC#N)c1`: 105% (inactive).
Same read-out and setting: next, `OCC(O)C(O)C(O)C(O)/C=N/O` (configuration not stated): 113% (inactive); `O=c1cc(-c2ccccc2)[nH]c(=S)[nH]1`: 106% (inactive).
Consider `Nc1nc(N)c(N=Nc2ccc(C(=O)O)cc2)c(N)n1`, for which the growth was 130% (inactive).
Same read-out and setting: then `c1ccc(CN2COc3c(ccc4c3OCN(Cc3ccccc3)C4)C2)cc1`, with 24.6% (inactive); and `CCOC(=O)C1=C(Nc2ccc(Br)cc2)C(=O)N(CC)C1`, with 110% (inactive); and `CC(C)=CC(=O)OC(=O)C=C(C)C`, with 101% (inactive).
Still for that read-out and setting: then `O=C(O)C(c1ccccc1)C(O)c1ccccc1` (configuration not stated), with 116% (inactive); and `O=C(CN1CCNCC1)N1CCOCC1`, with 122% (inactive); and `Nc1ccc(N)c([N+](=O)[O-])c1`, with 106% (inactive).
Consider `CCOC(=O)c1coc(C(=O)OCC)c1C(=O)OCC`, for which the growth is 111% (inactive).
As for `COC(=O)/C=C/C(=O)NC(N)=O`, the growth was 107% (inactive).
Same read-out and setting: then `O=[N+]([O-])c1ccc(N=Nc2ccccc2)cc1`, with 107% (inactive).
